Records with an inconclusive call do not appear. Activity calls are given as the source filed them. Calls follow the shape of the dose curve; as a rule, active = well fitted curve in the direction sought with a large enough effect; inconclusive = small, poorly fitted or top-dose-only effect, or another doubt; inactive = no such curve, though single readings can be large; an effect the other way counts as inactive or inconclusive.
Tests used:
[1] = test system: MKL-1; test: qHTS assay to identify novel small-molecules to repurpose for Merkel cell carcinoma treatment (AID 1296009); conditions: MCC and control cell lines, CellTiter-Glo viability, 72 h; series mostly up to 46 µM; also: nearly all actives have a fitted effect of over 60% in size; also: potency is read from the fitted curve at half-maximal effect
Outline: (§1)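 CellTiter-Glo luminescence after 72 hr compound exposure at 37 degree celsius gave cell viability. Libraries NPC and MIPE were run as 8- and 11-point dose responses; RLUs normalized to DMSO (negative) and no-cell (cytotoxicity) controls.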

[2] = test system: MKL-2; test: as above; conditions: MCC and control cell lines, CellTiter-Glo viability, 72 h; series mostly up to 46 µM
Outline: as §1

[3] = test system: UISO; test: as above; conditions: MCC and control cell lines, CellTiter-Glo viability, 72 h; series mostly up to 46 µM
Outline: as §1

[4] = test system: WaGa; test: as above; conditions: MCC and control cell lines, CellTiter-Glo viability, 72 h; series mostly up to 46 µM
Outline: as §1

[5] = test system: C33A; test: Primary qHTS to identify gynecologic anti-cancer compounds using libraries of approved drugs and bioactive compounds (AID 1345084); conditions: Gynecologic cancer cell panel viability, ATPlite luminescence, 48 h; series mostly up to 57.5 µM; also: nearly all actives have a fitted effect of over 55% in size
Outline: (§2)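 Five-concentration response, 48 h; readout is ATP-driven luciferase luminescence.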

[6] = test system: CASKI; test: as above; conditions: Gynecologic cancer cell panel viability, ATPlite luminescence, 48 h; series mostly up to 57.5 µM
Outline: as §2

[7] = test system: Es-2; test: as above; conditions: Gynecologic cancer cell panel viability, ATPlite luminescence, 48 h; series mostly up to 57.5 µM
Outline: as §2

[8] = test system: HeLa; test: as above; conditions: Gynecologic cancer cell panel viability, ATPlite luminescence, 48 h; series mostly up to 57.5 µM
Outline: as §2

[9] = test system: Hek293T; test: as above; conditions: Gynecologic cancer cell panel viability, ATPlite luminescence, 48 h, control line for the selectivity index; series mostly up to 57.5 µM
Outline: as §2

[10] = test system: JEG-3; test: as above; conditions: Gynecologic cancer cell panel viability, ATPlite luminescence, 48 h; series mostly up to 57.5 µM
Outline: as §2

[11] = test system: OV90; test: as above; conditions: Gynecologic cancer cell panel viability, ATPlite luminescence, 48 h; series mostly up to 57.5 µM
Outline: as §2

[12] = test system: PA-1; test: as above; conditions: Gynecologic cancer cell panel viability, ATPlite luminescence, 48 h; series mostly up to 57.5 µM
Outline: as §2

[13] = test system: SKOV3; test: as above; conditions: Gynecologic cancer cell panel viability, ATPlite luminescence, 48 h; series mostly up to 57.5 µM
Outline: as §2

[14] = test system: Tov-21-G; test: as above; conditions: Gynecologic cancer cell panel viability, ATPlite luminescence, 48 h; series mostly up to 57.5 µM
Outline: as §2

[15] = test system: Tov112D; test: as above; conditions: Gynecologic cancer cell panel viability, ATPlite luminescence, 48 h; series mostly up to 57.5 µM
Outline: as §2

Measured: Potency

CC(=O)N[C@H]1[C@@H]([C@H](O)[C@H](O)CO)OC(C(=O)O)=C[C@@H]1N=C(N)N
inactive: [1] | [2] | [3] | [4]

COC(=O)C1C2CC3c4[nH]c5cc(OC)ccc5c4CCN3CC2CC(OC(=O)c2cc(OC)c(OC)c(OC)c2)C1OC (configuration not stated)
inactive: [1] | [2] | [3] | [4]

CON=C(C(=O)N[C@@H]1C(=O)N2C(C(=O)O)=C(Cn3ccc(=N)n3CCO)CS[C@H]12)c1csc(N)n1
inactive: [1] | [2] | [3] | [4]

O=C(CN1C(=O)C2(CCCC2)NC[C@H]1c1cc(F)cc(F)c1)Nc1ccc2c(c1)C[C@@]1(C2)C(=O)Nc2ncccc21
inactive: [1] | [2] | [3] | [4]

CC(O)(C#Cc1ccc2c(c1)N(c1nc(N)ncc1Cl)CC2)c1nccs1 (configuration not stated)
inactive: all assays above

O=c1ccn([C@@H]2O[C@H](CO)[C@H](O)[C@@H]2F)c(=O)[nH]1
inactive: [1] | [2] | [3] | [4]

CCC(C(=O)O)C1CCC(C)C(C(C)C(O)C(C)C(=O)C(CC)C2OC3(C=CC(O)[C@@]4(CC[C@](C)(C5CC[C@@](O)(CC)C(C)O5)O4)O3)C(C)CC2C)O1 (some centres not stated)
active: [1] 2.96 µM | [2] 3.32 µM | [3] 3.72 µM | [4] 2.96 µM

COc1cc(C=CC(=O)CC(=O)C=Cc2ccc(O)c(OC)c2)ccc1O
active: [1] 10.8 µM | [2] 8.55 µM | [3] 21.5 µM | [4] 9.59 µM

CC(=CC(=O)Nc1ccccc1C(=O)O)c1ccc2ccccc2c1
inactive: [1] | [2] | [3] | [4]

O=[N+]([O-])c1cn2c(n1)OC[C@@H](OCc1ccc(OC(F)(F)F)cc1)C2
inactive: [1] | [2] | [3] | [4]

C#C[C@]1(O)CC[C@@H]2[C@@H]3CCC4=CC(=O)CC[C@@H]4[C@H]3CC[C@@]21CC
inactive: [1] | [2] | [3] | [4]

CC1(C)O[C@@H]2C[C@H]3[C@@H]4CCC5=CC(=O)C=C[C@]5(C)[C@@H]4[C@@H](O)C[C@]3(C)[C@]2(C(=O)CO)O1
inactive: all assays above

c1ccc2c(Oc3nc(Nc4ccc(N5CCOCC5)cc4)c4ncn(C5CCCCC5)c4n3)cccc2c1
inactive: all assays above

CC[C@H](CC[C@@H](C)[C@H]1CC[C@H]2[C@@H]3CC=C4C[C@@H](O)CC[C@]4(C)[C@@H]3CC[C@]12C)C(C)C
inactive: [1] | [2] | [3] | [4]

Nc1ccn(C2CO[C@H](CO)O2)c(=O)n1 (some centres not stated)
inactive: all assays above

CN[C@H]1[C@@H](O)[C@@H]2O[C@@H]3O[C@H](C)CC(=O)[C@]3(O)O[C@@H]2[C@@H](NC)[C@H]1O
active: [1] 0.166 µM | [2] 2.96 µM | [3] 3.72 µM | [4] 0.296 µM

O=C(C[C@@H]1CC=CCCC(=O)O[C@H](c2ccccc2)CNC1=O)NCc1ccc(Cl)cc1
inactive: [1] | [2] | [3] | [4]

Source: PubChem BioAssay (NCATS)
